Experimental data taken from PubChem BioAssay (NCI).
Compounds without any hit were thinned out: in the full panel of roughly 83,000, 20% have a hit.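 Each cell line was grown in a 96-well plate and treated with one concentration of compound for 48 hours. Values below 10 were considered active.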 A number with no mark means an inactive call. The source made the active and inactive calls.

Tests used:
Test in all cases: NCI-60 one-dose screen, 48 h (100 = growth as untreated, 0 = no growth, -100 = all killed)
Settings in all cases: 10 µM unless noted
NCI-H23 lung = test system: NCI-H23 lung
NCI-H226 lung = test system: NCI-H226 lung
NCI-H322M lung = test system: NCI-H322M lung
HOP-62 NSCLC = test system: HOP-62 NSCLC
NCI-H460 lung = test system: NCI-H460 lung
HOP-92 NSCLC = test system: HOP-92 NSCLC
NCI-H522 lung = test system: NCI-H522 lung
A549/ATCC NSCLC = test system: A549/ATCC NSCLC
786-0 renal = test system: 786-0 renal
COLO 205 colon = test system: COLO 205 colon
DU-145 prostate = test system: DU-145 prostate
K-562 leukemia = test system: K-562 leukemia
MALME-3M melanoma = test system: MALME-3M melanoma
MDA-MB-231 breast = test system: MDA-MB-231 breast
RXF 393 renal = test system: RXF 393 renal
SF-268 CNS = test system: SF-268 CNS
SF-295 CNS = test system: SF-295 CNS
SF-539 CNS = test system: SF-539 CNS
UACC-257 melanoma = test system: UACC-257 melanoma
M14 melanoma = test system: M14 melanoma

Structure (SMILES)	growth (NCI-H23 lung)	growth (NCI-H226 lung)	growth (NCI-H322M lung) [%]	growth (HOP-62 NSCLC)	growth (NCI-H460 lung)	growth (HOP-92 NSCLC)	growth (NCI-H522 lung)	growth (A549/ATCC NSCLC)	growth (786-0 renal)	growth (COLO 205 colon)	growth (DU-145 prostate) [%]	growth (K-562 leukemia)	growth (MALME-3M melanoma)	growth (MDA-MB-231 breast)	growth (RXF 393 renal)	growth (SF-268 CNS)	growth (SF-295 CNS)	growth (SF-539 CNS)	growth (UACC-257 melanoma)	growth (M14 melanoma)
COc1cc(-c2cc(-c3ccc(Nc4nc(Nc5ccc(Cl)cc5)nc(Nc5ccc(Cl)cc5)n4)cc3)no2)cc(OC)c1OC	88.3%	78%	80.8	70.3%	76.2%	37.9%	76.5%	66.7%	72.7%	51.5%	80.6	50.9%	88.7%	64.4%	33.9%	67.9%	62.3%	74.9%	100%	68.3%
O=C1C(Cl)=C(Nc2ccccc2)C(=O)c2ccccc21	-34.3% (active)	95.5%	92.5	101%	81.1%	-94.4% (active)	-86.2% (active)	90.8%	31.9%	14%	87.3	-14.8% (active)	-79.5% (active)	-67.5% (active)	-89.3% (active)	-45.7% (active)	90%	44.9%	-79% (active)	-69.4% (active)
O=C(Nc1cccnc1Nc1ccccc1)c1cn(Cc2cccc(Oc3ccccc3)c2)nn1	68.3%	64.7%	71.8	78.6%	42.6%	71.2%	61.3%	57.9%	56.7%	107%	69.8	33%	56.3%	57.3%	50.1%	53.6%	52.3%	42%	73%	27.5%
Ic1ccc(Nc2nc3nonc3nc2Nc2ccc(I)cc2)cc1	1.49% (active)	0.546% (active)	10.9	-18.3% (active)	3.11% (active)	-16.4% (active)	-20.2% (active)	4.13% (active)	8.27% (active)	-62.7% (active)	22.7	4.38% (active)	-17.9% (active)	-5.93% (active)	-0.305% (active)	20.8%	-47.6% (active)	17%	-29.7% (active)	2.71% (active)
COc1ccc(C(=O)C/C(=C\c2ccc(O)c(OC)c2)C(=O)NN)cc1	68.9%	91.7%	82	67.4%	43.6%	69.5%	52.1%	80%	112%	106%	101	47.2%	93.4%	65.4%	107%	92.4%	102%	80.8%	81.5%	91.5%
COc1cc2c(c(OC)c1OC)CCC(c1cccc(C(=O)Nc3ccc(Br)cc3)c1)O2 (stereo not given)	75.8%	62.7%	50	82%	84%	17%	48.8%	64.2%	84.1%	76.5%	71	40.4%	72.3%	17%	75%	76.6%	56.5%	76.6%	75.6%	70.5%
COc1cc(O)c2c(=O)c3c(CC=C(C)C)cc(OC)c(O)c3oc2c1	41.4%	78.7%	38.3	25.4%	12.5%	80.8%	-12.9% (active)	35.6%	36.1%	112%	19.5	12.2%	66.9%	24.3%	13.7%	51.9%	42.2%	6.54% (active)	63.1%	15.6%
